Bioassay records deposited in PubChem by several laboratories.
Rows were chosen to be rich in hits. Some 3.2% of all compounds tested hit in one or more screens of this group.
ANO1 activ = activates or potentiates the mouse TMEM16A chloride channel | HEK293 TMEM16A/YFP-H148Q/I152L, iodide quench fluorescence; hits give low values | B-score at 10 µM | AID 623877 | Q8BHY3 | 0.3% of 340,000 active;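 active means fluorescence-ratio B-score plate-corrected deviation score at least 3 library SD below zero, with starting fluorescence score within 5 deviations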;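 further: channel opened by trigger with iodide after compound preincubation; score built on the fluorescence ratio of max minus min over baseline; more negative score means more quench and so TMEM16A activation or potentiation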
Target sequence (Q8BHY3 whole entry, looked up): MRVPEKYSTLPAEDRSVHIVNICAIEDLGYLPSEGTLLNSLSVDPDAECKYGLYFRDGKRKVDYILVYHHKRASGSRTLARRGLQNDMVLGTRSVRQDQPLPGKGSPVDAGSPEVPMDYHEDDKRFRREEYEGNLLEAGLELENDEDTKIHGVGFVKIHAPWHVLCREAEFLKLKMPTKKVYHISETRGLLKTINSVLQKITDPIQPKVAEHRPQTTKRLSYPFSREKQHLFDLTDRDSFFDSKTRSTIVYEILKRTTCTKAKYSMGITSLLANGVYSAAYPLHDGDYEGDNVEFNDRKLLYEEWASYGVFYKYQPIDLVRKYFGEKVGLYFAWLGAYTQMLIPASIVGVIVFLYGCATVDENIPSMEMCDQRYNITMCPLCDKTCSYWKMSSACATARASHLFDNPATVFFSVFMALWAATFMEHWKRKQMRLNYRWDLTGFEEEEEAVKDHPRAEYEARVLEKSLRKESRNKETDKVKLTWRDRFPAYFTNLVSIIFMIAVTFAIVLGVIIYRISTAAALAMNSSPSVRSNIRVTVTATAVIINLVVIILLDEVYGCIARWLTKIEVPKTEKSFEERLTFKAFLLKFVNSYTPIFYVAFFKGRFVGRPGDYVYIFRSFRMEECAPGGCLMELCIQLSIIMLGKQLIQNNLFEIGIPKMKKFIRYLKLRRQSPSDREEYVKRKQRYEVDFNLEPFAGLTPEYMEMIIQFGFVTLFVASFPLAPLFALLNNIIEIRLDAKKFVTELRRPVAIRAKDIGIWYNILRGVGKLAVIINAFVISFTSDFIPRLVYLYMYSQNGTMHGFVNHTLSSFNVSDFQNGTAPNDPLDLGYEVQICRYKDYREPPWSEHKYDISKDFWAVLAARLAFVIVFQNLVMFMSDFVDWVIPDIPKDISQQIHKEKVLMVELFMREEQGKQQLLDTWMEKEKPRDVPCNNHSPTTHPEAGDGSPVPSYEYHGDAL
CHT PAM = human CHT allosteric activation; Q9GZV3; CHT-expressing cells, membrane potential dye, choline EC20; hits give high values; LV-AA mutant CHT in HEK293 cells; B-score at 10 µM; 0.49% of 310,000 active; AID 488977;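 active means initial fluorescence not abnormally high and integrated response B-score, plate-corrected, over 3 SD above library mean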
CHT inh = human CHT choline transport inhibition. AID 488975. 0.86% of 310,000 active. CHT-expressing cells, membrane potential dye, choline response; hits give low values. B-score at 10 µM. Q9GZV3;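 active means B-score over 3 SD under the library average, and starting fluorescence ratio not unusually high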;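 further: choline stimulus applied at its EC90 after an EC20 pre-addition; B-score computed on integrated fluorescence ratio after choline addition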
TMEM16A inh = blocks the mouse calcium-activated chloride channel TMEM16A; AID 588511; Q8BHY3; HEK293 TMEM16A/YFP iodide influx fluorescence, ionomycin; 1.2% of 310,000 active; normalized B-score (activity score, 25-100; higher = stronger inhibition) at 10 µM;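 active means ratio plate-corrected score three or more library SD toward inhibition, starting fluorescence score within five deviations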;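 further: score derived from kinetic fluorescence span divided by baseline fluorescence per well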
PHOSPHO1 block = PHOSPHO1 (human) inhibition | recombinant PHOSPHO1, absorbance phosphatase assay | inhibition, % at 13.3 µM | 1.1% of 290,000 active; in the data active means inhibition above about 60%
HDAC3 inhib = human HDAC3 inhibition; O15379; recombinant HDAC3, fluorogenic peptide/trypsin coupled, fluorescence; inhibition, % at 8.3 µM; 0.15% of 320,000 active; in the data active means inhibition above about 26%, passing the limit was not always enough
The depositor's hits bear a star; i = inactive; ? = inconclusive; . = no result given.

SMILES	ANO1 activ	CHT PAM	CHT inh	TMEM16A inh	PHOSPHO1 block	HDAC3 inhib
COc1ccc(Cl)c(Cn2c(NCCCN(C)C)nc3c2c(=O)n(C)c(=O)n3C)c1	i	i	i	i	-12.9	-0.4
O=C(c1cccc(C(=O)N2CCN(Cc3ccccc3)CC2)c1)N1CCN(Cc2ccccc2)CC1	i	i	i	25*	-14.1	2.0
CC(C)C[C@H](NC(=O)c1[nH]cnc1C(=O)N[C@@H](Cc1ccccc1)C(=O)OC(C)(C)C)C(=O)OC(C)(C)C	i	i	i	i	-13.1	-6.4
CCCCCC(=O)N1CCCC1	i	i	i	i	36.8	1.1
CCOc1ccccc1NC(=S)NCCc1ccccc1	-5.24*	i	i	i	29.2	-0.5
CCOC(=O)N1CCC(NC(=O)C2CCCN(Cc3nc(-c4ccc(CC)cc4)oc3C)C2)CC1 (stereo not drawn)	i	i	i	25*	44.5	2.2
CC(=O)c1ccc(N2CCN(C(=O)C3CCCN3S(=O)(=O)c3cccc4nsnc34)CC2)cc1 (stereo not drawn)	i	i	i	i	1.5	-0.6
Cc1ccc(C(=O)n2nc(-c3ccco3)nc2N)cc1	i	i	i	i	6.8	39.8*
COc1ccc(N2C(=O)CC(Sc3n[nH]c(-c4cccc(C)c4)n3)C2=O)cc1 (stereo not drawn)	i	i	i	i	19.7	3.1
COc1ccc(C2C(C(=O)Nc3cccnc3)=C(C)Nc3nc(-c4cccs4)nn32)cc1 (stereo not drawn)	i	i	i	i	-35.3	15.5
COc1ccc(S(=O)(=O)N2CCN(C)CC2)cc1C(=O)N1CCCCC1	i	i	i	i	33.4	-6.2
Cc1cc(C(=O)OCC(=O)Nc2cccc(S(N)(=O)=O)c2)c(C)o1	i	.	.	.	.	-2.2
Cc1ccc(C(=O)CCNc2ccc(Cl)cc2)o1	i	i	i	i	-5.3	-2.1
CCOC(=O)c1ccc(N2CSC3=C(C#N)C(c4ccc(OC)cc4OC)CC(=O)N3C2)cc1 (stereo not drawn)	i	i	i	i	90.4*	?
COc1ccc(NC(=O)Nc2ccc3c(c2)C(=O)N([C@@H](C)CO)C[C@@H](C)[C@@H](CN(C)CC2CCCCC2)O3)cc1	i	.	.	.	.	-1.5
CC1CC(=O)c2c(cc3c(-c4c(O)cc(O)c5c(O)c6c(cc45)OC(C)CC6=O)c(O)cc(O)c3c2O)O1 (stereo not drawn)	-19.9*	i	i	i	-64.0	-0.8
CCC(C)[C@H](NC(=O)NCc1ccc(Cl)cc1)C(=O)OC (stereo partly drawn)	i	i	i	i	12.5	0.8
Cc1[nH][nH]c(=O)c1C(c1ccc(-c2ccc(Cl)cc2Cl)o1)c1c(C)[nH][nH]c1=O	.	.	.	.	64.2*	.
O=C(O)c1ccc(Cl)cc1Nc1nc2cc(Cl)ccc2o1	i	i	i	25*	6.3	-1.8
O=C(COc1ccccc1/C=C1/NC(=O)NC1=O)Nc1ccccc1	i	i	i	i	23.3	2.1
CSCC(C)N1CCC(Oc2cccc(C(=O)NCc3ccccn3)c2)CC1 (stereo not drawn)	i	i	-16.6*	i	51.6	-0.9
C=C1Cn2c(nnc2-c2ccc(Cl)cc2)S1	i	i	i	i	69.7*	0.7
O=C(CSc1ncn[nH]1)CSc1ncn[nH]1	i	i	i	i	-5.3	37.0*
CSc1nc(-c2ccco2)nn1C(=O)c1ccc(C)cc1	i	i	i	i	-9.0	?
CCOc1ccc(Br)cc1CC(=O)O	i	i	i	i	.	-1.4
COc1ccc(OCC(O)Cn2c(Br)nc3c2c(=O)[nH]c(=O)n3C)cc1 (stereo not drawn)	-28.1*	i	i	i	-6.9	1.4
CCC(=O)Nc1cccc(-c2nc3ncccc3o2)c1C	i	i	i	i	48.9	-3.7
CC1=NOC(=O)/C1=C\c1ccc(-c2ccc(Cl)cc2Cl)o1	-6.62*	.	.	.	-22.6	.
COC(=O)CCn1nc(-c2ccc(Cl)cc2)c2ccccc2c1=O	i	i	i	i	32.4	5.3
